HSF1 inh: HSF1 inhibitors in luciferase reporter cells, primary screen, cell-based, NIH3T3, luminescence; NIH3T3-HGL HSE-luciferase, MG132-induced, luminescence 8 h; hits give low values; activity change, negative = inhibition, % at 7.5 µM (by protocol); actives 0.77% (n = 300,000); AID 2098, 2009;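 active = more than half of replicate wells show activity change below -50%, luminescence cut by over half; inconclusive = some wells, but at most half, below -50%; inactive = no replicate well below -50%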;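 note: luciferase reports HSF-1 transcriptional activity via heat shock element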
HIF activator: HIF pathway transcriptional activators, primary screen, cell-based, U2OS HRE-luciferase, luminescence | U2OS HRE-luciferase reporter; normalized: DMSO 0%, desferrioxamine 100% | activation, % at 7.5 µM (by protocol) | actives 0.32% (n = 300,000);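 active = mean activation of at least 10% of the iron chelator positive control signal, with at least half of replicates also reaching 10%; inconclusive = mean and replicate majority disagree about reaching 10%; inactive = mean and most replicates under 10%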
HSP90 refold inh: HSP90 inhibitors, primary screen, cell lysate, luminescence; Rabbit reticulocyte lysate, luciferase refolding luminescence, 3 h; inhibition, % at 5.6 µM; actives 0.91% (n = 290,000); AID 1789, 2009;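 active = inhibition above the screen-wide mean plus 3 SD, computed separately per campaign, cut at about 16% in these data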;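 note: inhibitors lower the luminescence because luciferase stays unfolded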
ARNT-TACC3 inh: disruptors of ARNT/TACC3 protein interaction, primary screen, biochemical, AlphaScreen, single concentration; AlphaScreen His-ARNT PAS-B/GST-TACC3 binding, luminescence; TACC3 fragment carries E629A point mutation; inhibition, % at 9.99 µM; actives 0.66% (n = 390,000);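 active = mean inhibition of replicates at least 50% and at least half of replicates each reaching 50%; inconclusive = half or more replicates reach 50% but mean below 50%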
HSF-1 act: HSF-1 activators, primary screen, NIH3T3-HGL cells, MG132 stress, luminescence, single point; NIH3T3-HGL HSF-1 luciferase reporter, 8 h; 100% = twice DMSO control signal; activation, % at 9 µM; actives 1.7% (n = 300,000); AID 504408, 2011;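 active = mean replicate activation of at least 50% with a set share of replicates each reaching 50%; inconclusive = only one of those two conditions met; inactive = mean below 50% and too few replicates reaching it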
A number is an active result; – = inactive; ? = inconclusive; · = no result shown; + = active, no number. Compounds with a hit are over-represented: about 3.1% of the library has one in this group of screens.

SMILES	HSF1 inh	HIF activator	HSP90 refold inh	ARNT-TACC3 inh	HSF-1 act
COCC(C)NC(=O)/C(=C/c1ccccc1)c1ccccc1 (stereo not given)	–	–	–	–	60
CO[C@H]1CN(C)C(=O)c2ccc(NC(=O)NC(C)C)cc2OC[C@@H](C)N(CCC(F)(F)F)C[C@H]1C	·	·	·	–	·
COc1ccc(NC(=O)N(C)C[C@@H]2OCCCC[C@H](C)Oc3ccc(NC(=O)Nc4cccc5ccccc45)cc3C(=O)N([C@H](C)CO)C[C@@H]2C)cc1	·	·	·	–	·
COCCCn1c(C(=O)NC2CCCCC2C)cc2c(=O)n3cccc(C)c3nc21 (stereo not given)	–	–	–	–	70.5
Cc1ccc(C)n1NC(=O)c1ccccc1[N+](=O)[O-]	–	–	–	–	–
O=C(/C=C/c1ccco1)Nc1ccc(N2CCCC2)cc1	–	–	–	–	64
O=C(NCc1cccnc1)c1c[nH]c2cc3c(cc2c1=O)OCCO3	–	–	16	–	–
Cc1cc2oc(=O)cc(Cn3ncc(Cl)c(Cl)c3=O)c2cc1Cl	–	–	–	–	81
COc1ccc(-c2cnc3c(c2)C(=O)N([C@H](C)CO)C[C@H](C)[C@H](CN(C)Cc2ccc(C(=O)O)cc2)O3)cc1	·	·	·	–	·
COc1ccc2nc(C)cc(N/N=C/c3cccc(OC)c3O)c2c1	–	–	–	–	–
COc1cc(NC(=O)c2c(OC)cccc2OC)ccc1NC(=O)c1cc2ccccc2o1	–	–	–	–	52
Fc1ccc(-n2cc(-c3ccccc3)c3c(N4CCOCC4)ncnc32)cc1	-52	–	–	–	–
CCCNC(=O)N[C@@H]1CC[C@@H](CC(=O)N2CCN(C)CC2)O[C@@H]1CO	·	·	·	–	·
CCOC(=O)N1CCN(Cc2ccc(O)c3ncccc23)CC1	–	–	–	·	–
COc1ccccc1S(=O)(=O)N[C@H]1CC[C@H](CCn2cc(C3CCCCC3)nn2)O[C@H]1CO	·	·	·	–	·
O=C(O)c1cc(N/N=C/c2ccc(-c3ccccc3)cc2)ccc1Cl	–	–	29	–	–
C=CCn1c(O)c(N=NC(=S)Nc2ccc(OC)c(Cl)c2)c2ccccc21	–	–	–	·	55
O=C(Nc1cccc(/C=C/c2nc3ccccc3c(=O)[nH]2)c1)c1ccccc1Cl	–	–	–	–	–
COc1ccc(-c2csc(NC(=O)CSc3nc(C)cs3)n2)cc1	–	–	–	–	–
O=C(O)c1cc(S(=O)(=O)N(Cc2ccccc2)c2ccccc2Cl)ccc1Cl	-52.3	–	–	–	–
COc1ccc(-c2csc3nc(-c4ccccc4F)oc(=O)c23)cc1	–	–	–	–	78
CCCNC(=O)C[C@@H]1C[C@@H]2c3cc(NC(=O)c4ccc5c(c4)OCO5)ccc3O[C@@H]2[C@@H](CO)O1	·	·	·	–	·
O/N=C/c1ccc(OCc2ccccc2F)c(Cl)c1	–	–	–	–	84.2
Cc1ccc(NC(=O)Cc2ccc(-n3cccc3)cc2)c(C)c1	-53	–	–	–	–
CC(C)c1ccc(OCc2ccc(C(=O)N(C)C)o2)cc1	–	–	–	–	–
SMILES	HSF1 inh	HIF activator	HSP90 refold inh	ARNT-TACC3 inh	HSF-1 act
COc1ccccc1NC(=O)N(C)C[C@@H]1Oc2ncc(C#CC(C)C)cc2C(=O)N([C@@H](C)CO)C[C@H]1C	·	·	·	–	·
CN1C(=O)c2cc(NC(=O)c3ccc(F)c(F)c3)ccc2OC[C@@H]2O[C@H](CC(=O)N3CCOCC3)CC[C@H]21	·	·	·	–	·
O=C(Nc1ccccc1N1CCCCC1)C1CCN(C(=O)c2ccc(Cl)cc2)CC1	-67	–	·	–	–
COc1ccccc1NC(=O)Nc1ccc2c(c1)C(=O)N(C)C[C@H](OC)[C@H](C)CN(C)[C@@H](C)CO2	·	·	·	–	·
Cc1ccc(-n2nnnc2CCl)cc1	–	–	–	–	–
COCOc1cc(O)c(C(=O)/C=C/c2ccccc2)c(OCOC)c1	–	–	·	–	155
O=C(C[C@@H]1CC[C@H]2[C@@H](COC[C@@H](O)CN2C(=O)Nc2ccc3c(c2)OCO3)O1)N1CCN(c2ccccc2)CC1	·	·	·	–	·
COc1ccc(CCN(C)C(=O)c2cnc(C)cn2)cc1OC	–	–	–	+	–
CCC1=[N+](CC(=O)c2ccc(C)cc2)CCn2cccc21	–	–	–	–	50.9
O=c1c2c(nc3cc(-c4cccc(F)c4)[nH]n13)CCC2	–	–	–	–	52
CCCNC(=O)N(C)C[C@@H]1Oc2ncc(-c3ccc(OC)cc3)cc2C(=O)N([C@@H](C)CO)C[C@H]1C	·	·	·	–	·
Cc1cc(NC(=O)NCc2ccccc2)c(=O)n(Cc2ccc(F)cc2)c1	–	–	–	48	–
O=S(=O)(N[C@@H]1CCCN(Cc2ccc(OCCO)cc2)C1)c1ccc2ccccc2c1	·	·	·	–	·
COC(=O)c1cccc(NC(=O)CN2CCN(Cc3ccccc3)CC2)c1	-62	–	–	·	–
C[C@@H]1CN([C@@H](C)CO)C(=O)c2cc(NC(=O)NC3CCCCC3)ccc2O[C@@H](C)CCCCO[C@@H]1CN(C)C(=O)c1ccccc1	·	·	·	–	·
Cc1ccc2c(c1)c1c(n2CC(O)CN2CCOCC2)CCCC1 (stereo not given)	-70	–	–	·	–
COc1ccc(CNC(=O)C[C@@H]2CC[C@H]3[C@@H](COc4ccc(NC(=O)C5CC5)cc4C(=O)N3C)O2)cc1	·	·	·	+	·
C[C@H]1CN([C@@H](C)CO)S(=O)(=O)c2ccc(C3=CCCC3)cc2O[C@@H]1CN(C)Cc1cccnc1	·	·	·	–	·
COc1cc(/C=N/NC(=O)c2cc(C)oc2C)ccc1O	-61	–	–	–	–
Cc1ccc(-n2c(C)cc(C(=O)COc3c(CO)cc(F)cc3CO)c2C)cc1C	–	–	–	–	56
CC1(C)CC(=O)C2=C(C1)Nc1cc3c(cc1C2c1ccc2c(c1)OCO2)OCO3 (stereo not given)	–	–	–	–	62
O=C(CSC1=NCCS1)Nc1nc2ccccc2s1	–	–	–	–	56
Cc1cccc(CSc2cn(CC(=O)N3CCOCC3)c3ccccc23)c1	–	–	–	·	76
COc1ccccc1C(=O)O/N=C(\N)c1ccccc1Cl	–	–	–	–	70
CCCC(=O)Nc1ccc2c(c1)C(=O)N(C)[C@H]1CC[C@@H](CC(=O)NCc3ccccc3F)O[C@@H]1CO2	·	·	·	–	·
SMILES	HSF1 inh	HIF activator	HSP90 refold inh	ARNT-TACC3 inh	HSF-1 act
CCOc1cc(/C=N/NC(=O)CN2CCCCC2)ccc1OCc1cccc(Cl)c1	–	–	–	–	–
CCC(=O)NNC(=S)NC(=O)c1ccc(C)cc1	–	–	–	–	–
COCC(=O)Nc1ccc2c(c1)[C@@H]1C[C@H](CC(=O)N3CCN(C)CC3)O[C@@H](CO)[C@@H]1O2	·	·	·	–	·
COc1ccccc1N(CC(O)CN1CCC(C)CC1)S(=O)(=O)c1ccccc1 (stereo not given)	–	–	–	–	57
C[C@H](CO)N1C[C@H](C)[C@H](CN(C)C(=O)C2CCCCC2)Oc2ncc(C#CC3CCCC3)cc2C1=O	·	·	·	–	·
O=C1CC(NNc2nc3ccccc3s2)C(=O)N1c1ccc(F)cc1 (stereo not given)	–	–	–	–	–

Assay outcomes: PubChem, several laboratories
